Reference: PubChem BioAssay (NCI)
About 83,000 compounds went through this panel and 20% of them were active in at least one assay; those are over-represented in the sample as a whole.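 Growth was measured after 48 h exposure to one concentration of compound in 96-well plates. Values under 10 count as active.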 Unmarked numbers belong to inactive results. The source made the active and inactive calls.

Key:
Assay in all cases: NCI-60 one-dose screen, 48 h (100 = growth as untreated, 0 = no growth, -100 = all killed)
Conditions in all cases: 10 µM unless noted
NCI-H23 lung = tested on: NCI-H23 lung
NCI-H226 lung = tested on: NCI-H226 lung
NCI-H322M lung = tested on: NCI-H322M lung
HOP-62 NSCLC = tested on: HOP-62 NSCLC
NCI-H460 lung = tested on: NCI-H460 lung
HOP-92 NSCLC = tested on: HOP-92 NSCLC
NCI-H522 lung = tested on: NCI-H522 lung
A549/ATCC NSCLC = tested on: A549/ATCC NSCLC
786-0 renal = tested on: 786-0 renal
COLO 205 colon = tested on: COLO 205 colon
DU-145 prostate = tested on: DU-145 prostate
K-562 leukemia = tested on: K-562 leukemia
MALME-3M melanoma = tested on: MALME-3M melanoma
MDA-MB-231 breast = tested on: MDA-MB-231 breast
RXF 393 renal = tested on: RXF 393 renal
SF-268 CNS = tested on: SF-268 CNS
SF-295 CNS = tested on: SF-295 CNS
SF-539 CNS = tested on: SF-539 CNS
UACC-257 melanoma = tested on: UACC-257 melanoma
M14 melanoma = tested on: M14 melanoma

Structure (SMILES)	growth (NCI-H23 lung)	growth (NCI-H226 lung)	growth (NCI-H322M lung)	growth (HOP-62 NSCLC)	growth (NCI-H460 lung)	growth (HOP-92 NSCLC)	growth (NCI-H522 lung)	growth (A549/ATCC NSCLC)	growth (786-0 renal)	growth (COLO 205 colon)	growth (DU-145 prostate)	growth (K-562 leukemia)	growth (MALME-3M melanoma)	growth (MDA-MB-231 breast)	growth (RXF 393 renal)	growth (SF-268 CNS)	growth (SF-295 CNS)	growth (SF-539 CNS)	growth (UACC-257 melanoma)	growth (M14 melanoma)
COc1ccc(OC)c(NC=O)c1	101%	103%	111%	98.1%	105%	101%	103%	105%	104%	108%	105%	99.8%	107%	106%	103%	99.6%	106%	103%	102%	103%
COc1cc(OC)c(/C=C/C(=O)c2c(N)cc(OC)cc2OC)c(OC)c1	8.81% (active)	75%	54.4%	43.6%	2.53% (active)	26.6%	-11.8% (active)	27.4%	35.2%	-24.4% (active)	12.6%	13.9%	63.6%	41.2%	-46.1% (active)	42.6%	4.26% (active)	-6.02% (active)	49.4%	18.2%
COc1ccc(C(=O)CCC(=O)O)cc1	89.4%	93.3%	97.3%	104%	101%	105%	102%	93.2%	103%	101%	99.7%	49.1%	87%	80.4%	109%	95.6%	95%	98.7%	80.2%	95.3%
C=C(C)[C@@H]1CC[C@]2(C(=O)N3CCN(C)CC3)CC[C@]3(C)[C@H](CC[C@@H]4[C@@]5(C)C/C(=C/c6ccncc6)[C@H](O)C(C)(C)[C@@H]5CC[C@]43C)[C@@H]12	4.32% [100 µM] (active)	-51% [100 µM] (active)	-27% [100 µM] (active)	-38.6% [100 µM] (active)	-67.4% [100 µM] (active)	-39.3% [100 µM] (active)	-46.3% [100 µM] (active)	16.2% [100 µM]	-90.8% [100 µM] (active)	-74.8% [100 µM] (active)	-12.4% [100 µM] (active)	-13.4% [100 µM] (active)	-55.1% [100 µM] (active)	-48.5% [100 µM] (active)	-88.5% [100 µM] (active)	4.1% [100 µM] (active)	-53.6% [100 µM] (active)	-72% [100 µM] (active)	-31.2% [100 µM] (active)	-13.6% [100 µM] (active)
COc1cc(NCc2cn(-c3ccc(C(=O)O)cc3)nc2-c2ccc(C(=O)O)cc2)cc(OC)c1OC	107%	99.3%	93.9%	98.6%	99.9%	68.1%	101%	102%	90.8%	108%	93.8%	107%	80.8%	76.4%	105%	95.6%	102%	90.2%	99.7%	96.5%
CN(C)c1cc(NN=C(c2ccc(O)cc2)c2ccc(O)cc2)c([N+](=O)[O-])cc1[N+](=O)[O-]	41%	98.7%	117%	58%	30.4%	73%	1.73% (active)	13.2%	16.7%	89.5%	96.8%	118%	153%	81.8%	0.652% (active)	81.5%	79.3%	74.9%	25.1%	48.2%
CNC(=O)c1cc(Oc2ccc3nc(NC(=O)c4ccc5ncccc5c4)sc3c2)ccn1	92.7%	68.6%	99%	112%	98.6%	110%	54.3%	76.5%	98.4%	95.8%	105%	93.7%	80.5%	98.6%	109%	97.4%	86.9%	107%	93.1%	102%
CC(C)CCSc1nc(N)nc2nc[nH]c12	104%	96.7%	143%	102%	96.8%	76.4%	79.9%	104%	95.9%	102%	107%	81.7%	250%	106%	106%	108%	132%	87.4%	113%	91.6%
